Data published in PubChem BioAssay AID434982 (The Scripps Research Institute Molecular Screening Center, 2010).
In all, about 15,000 compounds went through this assay and about 60 (0.4%) were called active. This excerpt belongs to a sample that is enriched for actives. Unmarked numbers belong to inactive results. No stated cut-off is given here; in the data, active means activation above about 2.2%; inactive means the rest.

Test: agonists of NOTCH signaling (AID 434982)
Conditions: NOTCH signaling luciferase reporter cells, luminescence; at 2.5 µM; hits give high values

Structure (SMILES)	activation
O=C(O)c1ccccc1Nc1ccccc1F	-0.29%
CCCCc1ccc(-n2c(-c3ccc(F)cc3)coc2=O)cc1	-0.29%
CSC(=CC(=O)c1cccs1)SC	-0.45%
CN(C)/C=C1/C(=O)NN=C1CSc1ccc(Cl)cc1	-0.25%
COC(=O)c1ccccc1-c1c2ccc(=O)cc-2oc2cc(O)ccc12	-0.07%
CC(=O)Nc1ccc(F)cc1F	3.83% (active)
N#Cc1nccnc1N1CCN(C(=O)c2ccccc2)CC1	-0.2%
COC(=O)c1ccc(S(=O)(=O)NNC(=O)c2cn3cc(C(F)(F)F)cc(Cl)c3n2)n1C	3.18% (active)
CN(n1cnc2ccccc2c1=O)S(=O)(=O)c1cc(Cl)sc1Cl	-0.39%
CC(C)S(=O)(=O)c1cscc1N/C=C(/C#N)C(=O)C1CC1	0%
COc1ccc(C(=O)NNC(=O)c2c(OC)cc(C(F)(F)F)cc2C(F)(F)F)cc1	0.11%
Cc1nc(-c2ncc(-c3ccccc3)o2)c(C(F)(F)F)o1	-4.8%
COC(=O)c1scc(S(=O)(=O)Cc2ccco2)c1N/N=C(\C#N)S(=O)(=O)C(C)C	0.15%
CC(=O)/C(=C\N(C)C)c1ncccc1[N+](=O)[O-]	0%
N#Cc1ccc(Oc2ccc(Cl)cc2)c([N+](=O)[O-])c1	-0.29%
CCOC(=O)CCSc1cc(-n2cccc2)c(Cl)cc1[N+](=O)[O-]	-0.25%
O=C(CSc1nnc(-c2ccncc2)o1)N1CCc2ccccc21	-0.94%
COc1cc(NC(=O)c2ncc(C(F)(F)F)cc2Cl)c(C(=O)O)cc1OC	-0.4%
N/C(=N\OC(=O)CCn1cccc(C(F)(F)F)c1=O)c1ccc(OC(F)(F)F)cc1	-0.58%
CCOC(=O)c1cc(CC)sc1NC(=O)c1cccnc1Oc1ccccc1	0.22%
CSc1ccc(Br)cc1	0.1%
CC(=O)Nc1ccc(S(=O)(=O)NNc2c(Cl)cncc2Cl)cc1Cl	-0.55%

Structure (SMILES)	activation
COC(=O)/C(=C/c1ccccc1)c1ccccc1	-0.19%
COc1ccc(OC(=O)/C=C/c2sc3ccccc3c2C)cc1	-0.25%
CC(C)(C)OC(=O)n1ccc2cc(Br)ccc21	-0.83%
Cc1ccc(OC(=O)c2cccc([N+](=O)[O-])c2)c(Br)c1	0.36%
CNC(=S)NNC(=O)CSc1cccs1	1.08%
Cc1c(NC(=S)Nc2ccccc2)c(=O)n(-c2ccccc2)n1C	-0.19%
O=c1o[nH]c(-c2ccccc2)c1N=Nc1c(F)cccc1Cl	0.09%
CC(=O)N1c2ccccc2C=Cc2ccccc21	-5.39%
CC(=O)N1C=CC(c2c[nH]c3ccccc23)C=C1	-0.43%
Cc1nnsc1C(=O)NN(C)c1ccc([N+](=O)[O-])cn1	-0.31%
O=C(O)CC1(CC(=O)Nc2ccccc2-n2cccn2)CCCCC1	-0.3%
O=C1c2cc(S(=O)(=O)Oc3ccccc3)ccc2-c2ccc(S(=O)(=O)Oc3ccccc3)cc21	-1.18%
Cn1c(S(=O)(=O)O)nc2ccccc21	-0.35%
CCOC(=O)C(=CNNc1ccc(C(=O)O)cc1[N+](=O)[O-])C(=O)OCC	-0.57%
N#C/C=C/c1ccc(C(F)(F)F)cc1[N+](=O)[O-]	-0.41%
NC(=S)N/N=C\Cc1nnnn1-c1ccc(Cl)cc1	0.16%
O=C(Nc1ccccc1C(=O)NC1CCSC1)c1cccc(Cl)c1 (stereo not given)	-0.57%
O=C1Nc2ccccc2C12NNC(=S)NN2	-0.45%
COC(=O)c1sccc1S(=O)(=O)Nc1ccccc1Sc1ncnc2c(C)csc12	-0.68%
Cc1nc(-c2ccccc2)sc1-c1nnc(C2CC2)o1	-0.45%
CC(C)(C)NC(=O)NCC(c1ccc[nH]1)C(F)(F)F (stereo not given)	-0.29%
COC(=O)c1cc(OC)c(OC)cc1NC(=O)CSc1ccc(Cl)cc1	-0.78%

Structure (SMILES)	activation
COC(=O)c1c(C(=O)OC)c2n(c1C)CCS2	3.54% (active)
Cn1cc(Cl)c(/C=C(\C#N)C(N)=O)n1	-0.29%
O=C(CN1CCOCC1)NNC(=O)c1cccs1	-0.03%
COc1ccc(NC(=S)Nc2ccc(F)cc2F)c([N+](=O)[O-])c1	-0.83%
CCCCc1c(O)cc(-c2ccccc2)n(Cc2ccccc2)c1=O	-0.19%
Cc1nc(-c2ccccn2)n2nnnc2c1Cl	-0.27%
Cc1ccc(S(=O)(=O)NC(=O)NNc2ncnc3scc(-c4ccccc4)c23)cc1	-0.88%
O=c1[nH]/c(=C/c2ccc(OC(F)(F)F)cc2)c(=O)[nH]/c1=C/c1ccc(OC(F)(F)F)cc1	-0.83%
O=C(O)C1CC2CC1CCC2O (stereo not given)	-0.37%
OC(COc1ccc(Cl)c(Cl)c1)CN1CCC(Nc2nccc(C(F)(F)F)n2)CC1 (stereo not given)	-0.76%
c1ccc(C2=NCCN=C2c2ccccc2)cc1	0.16%
O=C(CN1C(=O)/C(=C/c2ccccc2Cl)N=C1c1ccccc1)c1ccccc1	-0.14%
c1ccc2c(-c3csc(-c4ccc5c(c4)OCCO5)n3)csc2c1	-0.45%
Cc1oc(C(C)(C)C)cc1C(=O)NC1Cc2ccccc2C1	-0.44%
CC(=O)Nc1ccc(NC(=O)c2cc(C)ccc2[N+](=O)[O-])c(C)c1	-0.09%
COc1ccc(Cc2nc(C(C)(C)C)cs2)cc1	0.28%
CCOC(=O)/C=C(/Nc1ccccc1SC)c1ccccc1	-0.36%
O=S(=O)(CCSc1ccccc1NS(=O)(=O)c1cccs1)c1ccc(Cl)cc1	-0.38%
CSc1sc(C(=O)Nc2cccc(Cl)c2)c(-c2cccs2)c1C#N	-0.76%
COC(=O)c1ccccc1NC(=O)c1ccc(Oc2cc(Cl)cc(Cl)c2)o1	-0.31%
NNC(=O)c1cc(OCC(F)(F)F)nc(OCC(F)(F)F)c1	-0.48%
